Test [1] addresses Estrogen receptor (Homo sapiens) (UniProt P03372). The test can be described thus: OT_ER_ERaERa_1440: Odyssey Thera (OT) 24-hour HEK293T Protein-Complementation Assay for Estrogen Receptor-alpha/-alpha Homodimer (AID 2283349).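 Note: hits raise fluorescence above DMSO for agonists and antagonists alike.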 The method in brief: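 Cells (HEK293T) carrying the fragment-tagged ERα LBD (aa 310-547) pair are treated with chemical for 24 hours. Nuclear and/or cytoplasmic fluorescence is then quantified on a laser scanning cytometer. Activity is scored as signal gain against DMSO.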

Test [2] deals with Estrogen receptor (Homo sapiens) + Estrogen receptor beta (Homo sapiens) (UniProt P03372+Q92731). The test can be described thus: OT_ER_ERaERb_0480: Odyssey Thera (OT) 8-hour HEK293T Protein-Complementation Assay for Estrogen Receptor-alpha/-beta Heterodimer (AID 2283352). The method in brief: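 Human HEK293T cells were treated for 8 hours and receptor heterodimerisation was detected through reconstitution of a fluorescent reporter split between ER-alpha and ER-beta ligand-binding domains. Activity was analysed as gain of signal against DMSO.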

For test [3], the target named is chimpanzee Androgen Receptor (AR), AR (gene 747460) (UniProt O97775). Nature of the test: NVS_NR_cAR: NovaScreen (NVS) Nuclear Receptor Binding Assay for chimpanzee Androgen Receptor (AR) (AID 2283346).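 Note: a loss of bound radioligand signal versus DMSO counts as binding.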 The method in brief: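 Radioligand binding to chimpanzee AR expressed in Sf9/Sf21 cells, cell-free, measured 72 h after dosing by lysate-based scintillation counting. Loss of signal vs DMSO; initial duplicate screen at 25 uM, actives retested in concentration series.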

The target of test [4] is Bile acid receptor (Homo sapiens) (UniProt Q96RI1). The test can be described thus: NVS_NR_hFXR_Antagonist: NovaScreen (NVS) Nuclear Receptor Binding Assay for human Farnesoid X Receptor Antagonism (FXR) (AID 2283350). In outline:
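Antagonist-format time-resolved FRET binding assay with extracted human receptor protein, read 1 hour after compound addition. Compounds first screened at 25 uM in duplicate, then actives tested in concentration series, with loss of signal relative to DMSO.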

Inconclusive results are not listed. Activity calls are given as the source filed them. Rule for the calls: active = hit-call score of the fitted dose curve at least 0.9, where 1 is the maximum; inconclusive = response in the unintended direction; inactive = score below 0.9.

Chain of Estrogen receptor (Homo sapiens) (P03372 whole entry, looked up, the tested form may be a part): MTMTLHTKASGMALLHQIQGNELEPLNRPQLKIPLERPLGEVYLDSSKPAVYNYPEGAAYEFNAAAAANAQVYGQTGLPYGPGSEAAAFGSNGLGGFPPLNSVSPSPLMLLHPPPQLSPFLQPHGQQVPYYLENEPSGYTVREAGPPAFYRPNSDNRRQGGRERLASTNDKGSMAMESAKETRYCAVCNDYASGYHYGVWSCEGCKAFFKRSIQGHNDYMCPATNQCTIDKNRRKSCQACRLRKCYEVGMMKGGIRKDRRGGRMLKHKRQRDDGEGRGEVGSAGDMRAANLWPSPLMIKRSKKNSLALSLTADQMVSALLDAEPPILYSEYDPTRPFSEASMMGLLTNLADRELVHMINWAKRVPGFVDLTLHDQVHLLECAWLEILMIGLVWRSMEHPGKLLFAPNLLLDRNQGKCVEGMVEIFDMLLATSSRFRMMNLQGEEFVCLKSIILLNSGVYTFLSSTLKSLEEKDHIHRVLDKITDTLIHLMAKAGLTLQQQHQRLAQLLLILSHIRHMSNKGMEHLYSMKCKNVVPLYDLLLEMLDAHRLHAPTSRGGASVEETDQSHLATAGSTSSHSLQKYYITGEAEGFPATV
Chain of Estrogen receptor (Homo sapiens) + Estrogen receptor beta (Homo sapiens) (P03372 whole entry, looked up, the tested form may be a part): as above
Chain of Estrogen receptor (Homo sapiens) + Estrogen receptor beta (Homo sapiens) (Q92731 whole entry, looked up, the tested form may be a part): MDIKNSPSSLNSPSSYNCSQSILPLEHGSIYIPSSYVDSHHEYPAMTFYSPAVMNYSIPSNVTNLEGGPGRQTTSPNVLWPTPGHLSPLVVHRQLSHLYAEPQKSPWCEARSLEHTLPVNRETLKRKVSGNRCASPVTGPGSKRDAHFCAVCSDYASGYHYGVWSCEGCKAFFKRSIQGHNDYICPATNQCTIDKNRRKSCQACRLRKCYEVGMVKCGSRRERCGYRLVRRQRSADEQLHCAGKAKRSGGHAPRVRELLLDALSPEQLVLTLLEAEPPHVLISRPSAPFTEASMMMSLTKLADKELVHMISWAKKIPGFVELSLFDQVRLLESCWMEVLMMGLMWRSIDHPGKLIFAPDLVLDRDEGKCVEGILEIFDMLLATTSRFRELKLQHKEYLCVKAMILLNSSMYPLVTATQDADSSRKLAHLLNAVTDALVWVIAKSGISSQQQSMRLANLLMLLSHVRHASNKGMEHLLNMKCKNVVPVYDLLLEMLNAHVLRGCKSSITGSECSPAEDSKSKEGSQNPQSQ
Chain of chimpanzee Androgen Receptor (AR), AR (gene 747460) (O97775 whole entry, looked up): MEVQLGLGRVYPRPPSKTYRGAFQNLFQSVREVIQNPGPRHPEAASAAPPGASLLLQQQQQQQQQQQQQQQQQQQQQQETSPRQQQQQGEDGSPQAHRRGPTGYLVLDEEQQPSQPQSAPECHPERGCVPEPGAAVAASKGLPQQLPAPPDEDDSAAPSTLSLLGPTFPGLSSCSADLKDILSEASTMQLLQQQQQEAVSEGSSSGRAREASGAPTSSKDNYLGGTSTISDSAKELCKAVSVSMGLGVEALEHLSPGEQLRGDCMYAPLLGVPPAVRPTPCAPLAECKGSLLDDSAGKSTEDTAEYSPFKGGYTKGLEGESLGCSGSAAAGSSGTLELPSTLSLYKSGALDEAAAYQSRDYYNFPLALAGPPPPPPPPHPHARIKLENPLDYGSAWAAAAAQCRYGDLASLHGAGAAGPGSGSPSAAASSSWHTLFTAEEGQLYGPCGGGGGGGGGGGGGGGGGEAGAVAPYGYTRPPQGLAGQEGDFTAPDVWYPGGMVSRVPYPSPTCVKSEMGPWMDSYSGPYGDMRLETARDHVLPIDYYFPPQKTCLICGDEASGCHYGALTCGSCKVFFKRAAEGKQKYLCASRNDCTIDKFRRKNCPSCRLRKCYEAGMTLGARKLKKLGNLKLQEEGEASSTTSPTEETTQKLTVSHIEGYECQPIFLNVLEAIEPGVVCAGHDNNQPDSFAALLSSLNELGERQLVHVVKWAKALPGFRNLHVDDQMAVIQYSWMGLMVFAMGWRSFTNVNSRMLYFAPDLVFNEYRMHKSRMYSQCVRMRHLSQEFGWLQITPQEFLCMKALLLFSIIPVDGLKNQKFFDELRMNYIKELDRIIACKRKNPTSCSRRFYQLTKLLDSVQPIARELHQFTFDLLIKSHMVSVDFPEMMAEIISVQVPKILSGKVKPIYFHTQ
Chain of Bile acid receptor (Homo sapiens) (Q96RI1 whole entry, looked up): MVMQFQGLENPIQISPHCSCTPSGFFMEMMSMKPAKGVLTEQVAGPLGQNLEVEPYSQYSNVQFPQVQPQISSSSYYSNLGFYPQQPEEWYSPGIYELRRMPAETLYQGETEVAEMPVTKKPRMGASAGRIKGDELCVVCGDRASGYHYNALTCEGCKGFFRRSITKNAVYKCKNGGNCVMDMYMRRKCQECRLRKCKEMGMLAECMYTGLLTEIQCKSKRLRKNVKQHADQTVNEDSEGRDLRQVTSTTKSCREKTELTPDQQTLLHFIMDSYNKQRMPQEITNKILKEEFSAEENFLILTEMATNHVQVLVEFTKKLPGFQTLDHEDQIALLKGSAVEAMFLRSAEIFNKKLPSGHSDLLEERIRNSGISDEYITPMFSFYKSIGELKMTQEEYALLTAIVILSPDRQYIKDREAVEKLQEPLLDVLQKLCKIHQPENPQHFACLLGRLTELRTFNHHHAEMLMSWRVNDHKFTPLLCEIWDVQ

For the molecule `C1CC2OC2CC1C1CO1` (stereo unspecified), the molecule was called inactive in test [1] and in test [2].

Turning to `Cc1ccccc1[N+](=O)[O-]`, in test [1], the result was inactive.

Regarding `CCSC(=O)N(CC)C1CCCCC1`, the call in test [1] was inactive.

As to `Clc1ccc(Cl)cc1`, the molecule was called inactive in test [1] and in test [2].

With `O=C(O)C(F)(F)C(F)(F)C(F)(F)C(F)(F)C(F)(F)F`, the call in test [3], in test [1] and in test [2] was inactive.

In the case of `Clc1ccc(C(Cl)(Cl)Cl)cc1`, the molecule was classed as inactive in test [1] and in test [4].

Values taken from PubChem BioAssay (EPA / NIEHS).
